Measured values reported in PubChem BioAssay (EPA / NIEHS).
Values joined by “and” are separate entries in the source; they are usually repeats but may differ in a detail not shown here. Equal values may be shown once. Some structures have more than one record in an assay (separate samples or runs), and their calls can disagree. Active and inactive are the calls of the source. Rule for the calls: active = hit-call score of the fitted dose curve at least 0.9, where 1 is the maximum; inactive = score below 0.9.

Read-out: Interferon-inducible T-cell alpha chemoattractant (ITAC), CXCL11 (gene 6373)
Assay: BSK_hDFCGF_ITAC: BioMAP Diversity Plus: hDFCGF Assay for Interferon-inducible T-cell alpha chemoattractant (ITAC) Biomarker Activity (AID 2284251)
Conditions: primary human foreskin fibroblasts
Description: BSK_hDFCGF is a cell-based, multiplexed-readout assay that uses foreskin fibroblast, a human skin primary cell, with measurements taken at 24 hours after chemical dosing in a 96-well plate.BSK_hDFCGF_ITAC is an assay component measured in the BSK_hDFCGF assay. It measures I-TAC antibody related to regulation of gene expression using ELISA technology.Data from the assay component BSK_hDFCGF_ITAC was analyzed at the endpoint, BSK_hDFCGF_ITAC, in the positive analysis fitting direction relative to DMSO as the negative control and baseline of activity. Using a type of binding reporter, gain or loss-of-signal activity can be used to understand protein changes. To generalize the intended target to other relatable targets, this assay endpoint is annotated to the 'cytokine' intended target family, where the subfamily is 'chemotactic factor'.
The levels of cell surface (or secreted, indicated by the prefix "s") biomarker endpoints were measured by ELISA. Overt cytotoxicity to cells in confluent adherent cultures (all systems other than the BT system) was assessed by measuring total protein levels using sulforhodamine B (SRB) staining in parallel cultures at the time of biomarker measurements, indicated as SRB endpoints. For proliferation assays for adherent cell types, individual cell types are cultured at sub-confluence and relative cell numbers quantified by SRB staining at time points optimized for each system (48 h: 3C and CASM3C systems; 72 h: BT and HDF3CGF systems; 96 h: SAg system). SRB was performed by staining cells with 0.1% SRB after fixation with 10% TCA and reading wells at 560 nm.Viability and proliferation of PBMC (T cells) was quantified by Alamar Blue reduction for the SAg and BT systems. For PBMC viability (referred to as PBMC Cytotoxicity within the assay endpoint names), cells were plated (75,000/well in a 96-well plate) and then chemical samples added for 1 h before addition of activators, SEB and TSST-1 (20 ng/mL final concentration each). Cells were incubated for 90 h. Then, Alamar Blue (20 uL/well) (Invitrogen, Cat DAL1100) was added for 6 h, and the plates were read with a fluorescence microplate reader at 546/580 nm (excitation/emission). For PBMC proliferation, cells were plated and activated as above but incubated for only 16 h prior to addition of Alamar Blue. Plates were read after 6 h.

**Q.** How did the AC50 turn out when `CCCCCCCCCCCC` was run?
**A.** Its AC50 is 8.55 µM (active) and 5.79 µM (active).

**Q.** `O=C(CC(=O)C(F)(F)C(F)(F)C(F)(F)F)c1cccs1` was tested. Which outcome did it give?
**A.** Its outcome is “inactive”.

**Q.** And the AC50?
**A.** The AC50 was 7.8 µM (active).

**Q.** For `Oc1c(Cl)cc(Cl)cc1Sc1cc(Cl)cc(Cl)c1O`, which AC50 is on record?
**A.** Its AC50 is 1.25 µM (active) and 1.44 µM (active).

**Q.** With `O=C(O)C(F)(F)OC(F)(F)C(F)(F)OC(F)(F)C(F)(F)OC(F)(F)C(F)(F)C(F)(F)C(F)(F)F` as the molecule, how does the AC50 read?
**A.** The AC50 was 11.1 µM (active) and 11.3 µM (active).

**Q.** Which outcome does the source give for `C=CC(=O)OCCC(F)(F)C(F)(F)C(F)(F)C(F)(F)C(F)(F)C(F)(F)C(F)(F)C(F)(F)F` here?
**A.** Its outcome is “inactive”.

**Q.** Which outcome does the source give for `Oc1ccc(Cc2ccccc2O)cc1` here?
**A.** The outcome was “inactive”.

**Q.** For `O=C1NS(=O)(=O)c2ccccc21`, which outcome is on record?
**A.** The outcome was “inactive”.

**Q.** With `O=C(O)CCC(F)(F)C(F)(F)C(F)(F)C(F)(F)C(F)(F)C(F)(F)F` as the molecule, how does the outcome read?
**A.** The outcome was “inactive”.

**Q.** What does the source list for `O=P(O)(O)CCC(F)(F)C(F)(F)C(F)(F)C(F)(F)C(F)(F)C(F)(F)C(F)(F)C(F)(F)F`?
**A.** AC50: 0.236 µM (active); outcome: inactive

**Q.** What does the source list for `O=C(O)CCC(F)(F)C(F)(F)C(F)(F)C(F)(F)C(F)(F)F`?
**A.** outcome: inactive; AC50: 2.04 µM (active)

**Q.** How did the outcome turn out when `O=S(=O)(O)C(F)(F)C(F)(F)C(F)(F)C(F)(F)C(F)(F)C(F)(F)C(F)(F)C(F)(F)C(F)(F)C(F)(F)F` was run?
**A.** Its outcome is “inactive”.

**Q.** What about the AC50 of the same molecule?
**A.** The AC50 was 8.02 µM (active).

**Q.** For `OCC(F)(F)C(F)(F)C(F)(F)C(F)(F)C(F)(F)C(F)(F)C(F)(F)C(F)(F)C(F)(F)C(F)(F)C(F)(F)F`, which outcome is on record?
**A.** Its outcome is “inactive”.

**Q.** For `CN(CCO)S(=O)(=O)C(F)(F)C(F)(F)C(F)(F)C(F)(F)C(F)(F)C(F)(F)C(F)(F)C(F)(F)F`, which outcome is on record?
**A.** Its outcome is “inactive”.

**Q.** For `O=P(O)(O)CCC(F)(F)C(F)(F)C(F)(F)C(F)(F)C(F)(F)C(F)(F)F`, which outcome is on record?
**A.** Its outcome is “inactive”.

**Q.** Which outcome does the source give for `CN(Cc1cnc2nc(N)nc(N)c2n1)c1ccc(C(=O)N[C@@H](CCC(=O)O)C(=O)O)cc1` here?
**A.** The outcome was “inactive”.
